Most compounds without a hit are left out; they make up all but 2.7% or so of the library.
EWS-Fli inh = EWS/Fli transcriptional activity inhibition | A673 NR0B1-luciferase reporter, viability-normalised | inhibition, % at 12.6 µM | 350,000 tested, 0.67% active | AID 651661;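 active means mean inhibition of at least 50% after viability correction, with every replicate also passing that limit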;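 further: firefly luciferase signal divided by Alamar Blue viability fluorescence both relative to DMSO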
Env fusion inh = blocks HIV Env-driven cell-cell fusion; HeLa-JRFL Env/CEM21 cell fusion, luciferase; inhibition, % at 12.3 µM; 360,000 tested, 1.1% active;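 active means mean replicate inhibition score of at least 50 and every replicate individually at or above 50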
PAX8 inh HTS = inhibitors of PAX8 transcriptional activity in RMG-I cells; AID 652154; RMG-I TPO-luciferase reporter, SteadyGlo, 24 h; 360,000 tested, 1.2% active; inhibition, % at 12.6 µM;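 active means mean replicate inhibition at least 60% with every replicate also reaching 60%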;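 further: luciferase light reporting Pax8 driven TPO promoter activity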
PGC1a acetyl inh = lowers PGC1a acetylation signal in U2OS cells; AlphaScreen anti-acetyl-lysine; with virally co-expressed GCN5 acetyltransferase; inhibition, % at 15.6 µM; 350,000 tested, 0.17% active; AID 651687;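 active means every replicate shows inhibition of at least 40%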
F508del corr = CFTR F508del correction in bronchial cells; CFBE cells, YFP halide quenching; stimulated with forskolin plus potentiator P3; % fluorescence drop versus neutral controls; activity (quench increase), % at 7.58 µM; 350,000 tested, 0.36% active;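 active means mean added fluorescence quench of at least 8% versus neutral control, with both replicates also reaching 8%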;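 further: cells transiently co-express mutant CFTR-F508del with the halide-sensitive YFP; corrector assay measuring rescue of mutant channel to the surface after 24 h compound exposure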
INS-1E GSIS act = primary screen for activators of insulin secretion dependent on glucose, INS-1E cells, GLuc reporter luminescence; INS-1E GLuc reporter insulin secretion, 2-3 h; activation, % at 16.6 µM; 370,000 tested, 0.61% active;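 active means lowest replicate activation of at least 40%, so every replicate reaches that level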
Large screens that a line does not name were inactive; [ ] = another dose, or the depositor's remark.

COCC#Cc1cnc2c(c1)C(=O)N([C@@H](C)CO)C[C@H](C)[C@H](CN(C)C(=O)Nc1ccccc1OC)O2	none (no result: PAX8 inh HTS)
Clc1ccc(CN2CCc3c([nH]c4ccccc34)C2)cc1Cl	EWS-Fli inh 57 (no result: PGC1a acetyl inh)
Cn1nnnc1Sc1ncnc2scc(-c3ccsc3)c12	PAX8 inh HTS 98 (no result: PGC1a acetyl inh)
CCOc1ccccc1NC(=O)Cn1cnc2c(cnn2-c2ccc(C)c(C)c2)c1=O	none (no result: EWS-Fli inh, Env fusion inh, PAX8 inh HTS, F508del corr)
CCOC(=O)N1CCN(c2c(NCc3ccc(F)cc3)c(=O)c2=O)CC1	EWS-Fli inh 56.8
O=C(c1cc(COc2cccc(C(F)(F)F)c2)on1)N1CCC(c2ccncc2)CC1	Env fusion inh 71.8 (no result: PGC1a acetyl inh)
CCOc1ccc(C(=O)N/N=C/c2cc(Cl)ccc2[N+](=O)[O-])cc1	INS-1E GSIS act 91.8 (no result: EWS-Fli inh, PGC1a acetyl inh, F508del corr)
O=C(NC1CCCC1)[C@@H]1[C@@H](CO)[C@@H]2Cn3c(ccc(-c4cccnc4)c3=O)[C@H]1N2CC1CC1	none (no result: Env fusion inh, PGC1a acetyl inh)
C[C@H](O)C#Cc1cnc2c(c1)C(=O)N([C@@H](C)CO)C[C@@H](C)[C@H](CN(C)Cc1ccc(-c3ccccc3)cc1)O2	PAX8 inh HTS 72
COc1ccc(/C=C/C(=O)c2cc(F)ccc2OC(=O)c2ccc(OC)c(OC)c2)cc1OC	none
N#CC1=C(N)OC2=C(C(=O)CC(c3ccccc3)C2)C1c1cccnc1 (configuration not stated)	INS-1E GSIS act 47 (no result: EWS-Fli inh, Env fusion inh, PGC1a acetyl inh, F508del corr)
COc1ccc(NC(=O)N(C)C[C@H]2Oc3cc(C#CCC(C)C)ccc3S(=O)(=O)N([C@H](C)CO)C[C@H]2C)cc1	PAX8 inh HTS 72 (no result: Env fusion inh)
O=C(CN1C(=O)CSc2cc(S(=O)(=O)N3CCCCCC3)ccc21)NCCc1ccccc1	none (no result: EWS-Fli inh, Env fusion inh, PAX8 inh HTS, F508del corr)
Cc1c(NC(=O)c2cccc(NC(=O)COc3ccccc3)c2)c(=O)n(-c2ccccc2)n1C	none
CN1CCCCN2[C@H](CO)[C@@H](c3ccc(C#Cc4ccccc4F)cc3)[C@H]2C1	none (no result: Env fusion inh)
COc1ccc(C#Cc2ccc3c(c2)O[C@H](CN(C)C(=O)Nc2cccc(OC)c2)[C@H](C)CN([C@H](C)CO)S3(=O)=O)cc1	F508del corr 8.6 (no result: PAX8 inh HTS)
O=C(C[C@H]1C[C@H]2c3cc(NC(=O)NC4CCCC4)ccc3O[C@H]2[C@H](CO)O1)NCc1ccc(Cl)cc1	none (no result: Env fusion inh, PAX8 inh HTS)
COc1ccc(S(=O)(=O)CCc2nnc(NC(=O)c3cccs3)s2)cc1	none (no result: EWS-Fli inh, F508del corr, INS-1E GSIS act)
COc1ccccc1-c1ccc(C2[C@H]3CNC[C@@H]2N3C(=O)Nc2ccccc2Cl)cc1 (some centres not stated)	EWS-Fli inh 62 (no result: Env fusion inh)
CCc1ccc(/C=C2/SC(N3CCOCC3)=NC2=O)cc1	none
CC(SCc1ccccc1)C(=O)Nc1ccccc1-c1ccccc1 (configuration not stated)	EWS-Fli inh 74.7 (no result: PGC1a acetyl inh, F508del corr)
C[C@@H]1CN([C@H](C)CO)C(=O)c2cc(NC(=O)Nc3ccc(F)cc3)ccc2O[C@@H](C)CCCCO[C@@H]1CN(C)Cc1ccc2c(c1)OCO2	PAX8 inh HTS 92.2
CC(C)CCCCCCCCCCCCC(=O)NCC(=O)NC1C(C)OC(Nc2ncnc3nc[nH]c23)C(O)C1O (configuration not stated)	Env fusion inh inconclusive, PAX8 inh HTS 105.6, PGC1a acetyl inh inconclusive (no result: INS-1E GSIS act)
N#CC1=C(N)OC2=C(C(=O)CC(c3ccccc3)C2)C1c1ccoc1 (configuration not stated)	none (no result: EWS-Fli inh, Env fusion inh, PGC1a acetyl inh, F508del corr)
NC1(C(=O)O)CC1	F508del corr 17.1 (no result: INS-1E GSIS act)
CCOC(=O)c1ccsc1NC(=O)CCS(=O)(=O)c1ccccc1	PAX8 inh HTS 64 (no result: Env fusion inh, PGC1a acetyl inh)
C[C@H]1CN([C@@H](C)CO)C(=O)c2cc(NS(=O)(=O)c3ccc(F)cc3)ccc2O[C@H]1CN(C)S(=O)(=O)c1ccc(F)cc1	Env fusion inh 57.5[16.7 µM]
CN1[C@@H]2c3ccc(/C=C/c4ccccc4)c(=O)n3C[C@@H]2[C@@H](CO)[C@@H]1C(=O)N1CCCCC1	none (no result: Env fusion inh, PGC1a acetyl inh)
CCC(=O)N1CC(=O)N2[C@H](CO)[C@H](c3ccc(-c4ccccc4F)cc3)[C@H]2C1	none (no result: Env fusion inh, PAX8 inh HTS)
c1ccc(Cc2nnc(-c3ccccc3)o2)cc1	none (no result: EWS-Fli inh, PGC1a acetyl inh, F508del corr)
C[C@@H]1CN([C@H](C)CO)C(=O)c2cc(NC(=O)CCC(F)(F)F)ccc2O[C@@H](C)CCCCO[C@H]1CN(C)C(=O)Nc1cccc2ccccc12	none
Cc1noc(C)c1NC(=O)NCC[C@@H]1CC[C@H](NC(=O)Nc2cccc(Cl)c2)[C@H](CO)O1	none
CCOC(=O)c1c(C)[nH]c(C(=O)COC(=O)/C=C/c2ccc3c(c2)OCO3)c1C	INS-1E GSIS act 59 (no result: EWS-Fli inh, PGC1a acetyl inh, F508del corr)
Fc1ccc(-c2nnc(CN3CCN(c4ncc(C(F)(F)F)cc4Cl)CC3)o2)cc1	Env fusion inh 68 (no result: EWS-Fli inh, F508del corr, INS-1E GSIS act)
C[C@@H]1CN([C@H](C)CO)S(=O)(=O)c2ccc(-c3cccc(F)c3)cc2O[C@H]1CN(C)S(=O)(=O)c1ccccc1	none (no result: PAX8 inh HTS)
NC(=O)c1sc2nccc(Nc3ccccc3)c2c1N	Env fusion inh 93.2 (no result: EWS-Fli inh, PAX8 inh HTS, PGC1a acetyl inh, F508del corr, INS-1E GSIS act)
CC(C)(C)OC(=O)NCc1ccc(CNC(=O)c2[nH]cnc2C(=O)N[C@@H](Cc2ccccc2)C(=O)OC(C)(C)C)cc1	PAX8 inh HTS 76
CN(C[C@H]1N[C@@H](CO)[C@@H]1c1ccc(-c2cccc(F)c2)cc1)S(C)(=O)=O	PAX8 inh HTS 99.6 (no result: Env fusion inh)
CCCCn1c2c(c(=N)c3c1CCC3)CCC2	none (no result: EWS-Fli inh, Env fusion inh, PAX8 inh HTS, PGC1a acetyl inh, F508del corr)
CO[C@@H]1CN(C)C(=O)c2ccc(NC(=O)C3CCOCC3)cc2OC[C@@H](C)N(C(=O)c2ccccc2)C[C@H]1C	none
